From PubChem BioAssay
Activity calls are given as the source filed them.

Test: HepG2 liver cancer cell viability effects, profiling panel, resazurin fluorescence, 24 h, PK04 Diversity Set (AID 1172); note: test concentration not given here
Conditions: higher = more signal

Row | Compound | z-score
1 | CCCNC(=O)[C@@]1(c2ccc([N+](=O)[O-])cc2)CC(=O)N(C(C)C)[C@@H]1c1ccc(CO)cc1 | 0.0889
2 | [N-]=[N+]=Nc1ccccc1C[C@@]1(C(=O)NCC(O)CO)N=C(c2ccc(OCCCO)cc2)O[C@@H]1c1ccccc1 (stereo not given in full) | 0.559
3 | CC(C)C[C@@H]1NC(=O)[C@@H]2C[C@H](C(=O)NCCCCCCNC(=O)CS)[C@H](c3cccc(OCCO)c3)N2C1=O | -0.889
4 | CC(=O)NCCCC[C@@H]1NC(=O)[C@H]2C[C@@H](C(=O)NCCCCCCNC(=O)CS)[C@@H](c3cccc(OCCO)c3)N2C1=O | -0.0625
5 | O=C1[C@@H]2[C@@H](CC(COc3ccccc3)=C([C@H](O)CCc3ccccc3)[C@@H]2CO)C(=O)N1Cc1ccccc1 | -1.38
6 | O=C(NCC(O)CO)[C@@]1(CCS(=O)(=O)c2ccccc2)N=C(c2ccc(OCCCO)cc2)O[C@H]1c1ccccc1 (stereo not given in full) | -0.748
7 | CN(C)c1ccc(C(O)C2C=CC3C(=O)N(Cc4ccccc4)C(=O)C3N2n2cnnc2)cc1 (stereo not given) | -0.659
8 | COCCOC(=O)N1C(=O)[C@@]2(c3cc(C#CCC(C(=O)OC)C(=O)OC)ccc31)[C@H](C(=O)Nc1nc3ccccc3s1)[C@H]1C(=O)O[C@H](c3ccccc3)[C@H](c3ccccc3)N1[C@@H]2c1ccc(OCCO)cc1 | 0.318

Test: basal S. cerevisiae growth modulation, no modifier, primary screen, OD600, strain BY4716, 24 h, basal condition (AID 1173)
Conditions: OD600, 24 h, higher = more signal, called active from +8 up or from −8 down

Row | Compound | z-score
9 | CCCC[C@H]1OB(O)C[C@H]2C1=C(COc1ccccc1)C[C@H]1C(=O)C=CC(=O)[C@H]12 | -5.19 (inactive)
10 | COCCOC(=O)N1C(=O)[C@@]2(c3ccccc31)[C@H](C(=O)N1CCN(c3ncccn3)CC1)[C@H]1C(=O)O[C@H](c3ccccc3)[C@H](c3ccccc3)N1[C@@H]2c1ccccc1OCCO | 1.76 (inactive)
11 | COC(=O)[C@@]1(Cc2ccccc2)[C@H]2c3cc(C(=O)N(C)C)n(CCO)c3C[C@H]2CN1C(=O)c1ccccc1 | 1.24 (inactive)
12 | [N-]=[N+]=Nc1ccccc1[C@@H]1OC(c2ccc(OCCCO)cc2)=N[C@]1(Cc1ccccc1)C(=O)NCCN1CCOCC1 | -2.57 (inactive)
13 | COc1cc(C(O)C2C=CC3C(=O)N(c4ccccc4)C(=O)C3N2Nc2ccccc2)cc(OC)c1OC (stereo not given) | -7.58 (inactive)
14 | C=CCC(OC(C)=O)[C@@H]1[C@@H](N(Cc2ccc(-c3ccccc3)cc2)C(=O)c2cccc3ccccc23)c2cc(OCCCO)ccc2N1C(=O)Cc1ccc(OC)cc1 (stereo not given in full) | 0.186 (inactive)
15 | Cc1ccc(N2C(=O)c3ccccc3[C@](C)(C(=O)NCCCN(C)C)[C@@H]2c2ccc(CO)cc2)nc1 | -0.742 (inactive)
16 | CCOC(=O)C[C@H]1[C@H](OC(=O)Cc2ccc3c(c2)OCO3)[C@@H](NC(=O)Cc2ccc(OC)cc2)c2cc(OCCCO)ccc2N1C(=O)Cc1ccc(OC)cc1 | -0.605 (inactive)
17 | O=C1N(CCS(=O)(=O)c2ccccc2)c2ccccc2C[C@]12N=C(c1ccc(OCCCO)cc1)O[C@@H]2c1ccccc1 | 0.376 (inactive)
18 | C=CCOC(=O)[C@@H]1[C@H]2C(=O)O[C@H](c3ccccc3)[C@H](c3ccccc3)N2[C@H](c2ccc(OCCOC(=O)[C@H]3C[C@H]4C(=O)N5CCC[C@H]5C(=O)N4[C@H]3c3cccc(OCCO)c3)cc2)[C@@]12C(=O)Nc1ccc(I)cc12 | 2.04 (inactive)
19 | COc1ccc([Si](C)(C)[C@H]2[C@H](CC(=O)N3Cc4ccccc4C[C@H]3CO)O[C@@]3(C(=O)N(c4ccccc4)c4ccccc43)[C@@H]2C)cc1 | -1.89 (inactive)
20 | CCN(CC)c1ccc(N2CC=CC34O[C@@H]5C=CCCOC(=O)C5[C@H]3C(=O)N(C(C)CO)[C@@H]4C2=O)cc1 (stereo not given in full) | -0.315 (inactive)
21 | COCCOC(=O)N1C(=O)[C@@]2(c3cc(C#CC4(O)CCCCCC4)ccc31)[C@H](c1ccc(O)cc1)N1[C@H](c3ccccc3)[C@H](c3ccccc3)OC(=O)[C@H]1[C@@H]2C(=O)N1CCCCCCC1 | -0.525 (inactive)
22 | COC(=O)[C@@]1(Cc2ccc(F)cc2)[C@H]2c3cc(C(=O)N(C)C)n(C)c3C[C@H]2CN1C(=O)c1ccccc1 | 0.109 (inactive)
23 | O=C(NC1CC1)[C@@H]1c2ccccc2C(=O)N(Cc2cc(C(F)(F)F)cc(C(F)(F)F)c2)[C@H]1c1ccc(CO)cc1 | -0.313 (inactive)
24 | COc1ccc(C(O)C2C=CC3C(=O)NC(=O)C3N2Nc2ccc(Cl)cc2Cl)c2ccccc12 (stereo not given) | -9.94 (active)
25 | O=C(NCCN1CCOCC1)[C@@H]1c2ccccc2C(=O)N(Cc2ccccc2C(F)(F)F)[C@H]1c1ccc(CO)cc1 | -0.139 (inactive)
